# PubChem BioAssay (NCI)
# The panel holds about 83,000 compounds, 20% with a hit somewhere; the sample as a whole holds those more often.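 Values shown are percent growth following 48 h exposure of cells in 96-well plates to a single concentration of compound; below 10 was considered active.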 Unmarked numbers belong to inactive results. Activity calls are given as the source filed them.
# Experiments:
# Experiment in all cases: NCI-60 one-dose screen, 48 h (100 = growth as untreated, 0 = no growth, -100 = all killed)
# Settings in all cases: 10 µM
# SR leukemia = test system: SR leukemia
# RPMI-8226 leukemia = test system: RPMI-8226 leukemia
# OVCAR-8 ovarian = test system: OVCAR-8 ovarian
# OVCAR-5 ovarian = test system: OVCAR-5 ovarian
# OVCAR-4 ovarian = test system: OVCAR-4 ovarian
# SK-OV-3 ovarian = test system: SK-OV-3 ovarian
# IGROV1 ovarian = test system: IGROV1 ovarian
# OVCAR-3 ovarian = test system: OVCAR-3 ovarian
# HS 578T breast = test system: HS 578T breast
# T-47D breast = test system: T-47D breast
# BT-549 breast = test system: BT-549 breast
# MDA-MB-435 melanoma = test system: MDA-MB-435 melanoma
# SW-620 colon = test system: SW-620 colon
# MCF7 breast = test system: MCF7 breast
# HCT-116 colon = test system: HCT-116 colon
# HCC-2998 colon = test system: HCC-2998 colon
# KM12 colon = test system: KM12 colon
# NCI/ADR-RES ovarian = test system: NCI/ADR-RES ovarian
SMILES,growth (SR leukemia),growth (RPMI-8226 leukemia),growth (OVCAR-8 ovarian),growth (OVCAR-5 ovarian),growth (OVCAR-4 ovarian),growth (SK-OV-3 ovarian),growth (IGROV1 ovarian),growth (OVCAR-3 ovarian),growth (HS 578T breast),growth (T-47D breast),growth (BT-549 breast),growth (MDA-MB-435 melanoma),growth (SW-620 colon),growth (MCF7 breast),growth (HCT-116 colon),growth (HCC-2998 colon),growth (KM12 colon),growth (NCI/ADR-RES ovarian)
CN1CCN(CCC(=O)Nc2cccc(-n3cc(-c4ccncc4)c(-c4ccc(Cl)c(O)c4)n3)c2)CC1,5.5% (active),19.9%,54.8%,67.7%,56%,46.2%,55.8%,14.4%,43.1%,62.9%,56.5%,-37.9% (active),20.9%,13.9%,19.1%,82.2%,31.2%,
CN(C)CCOc1cccc(NC2=C(Cl)C(=O)C(Nc3cccc(OCCN(C)C)c3)=C(Cl)C2=O)c1,-18.2% (active),-46.9% (active),-94.9% (active),-53.9% (active),-100% (active),94.9%,-76.6% (active),-97.3% (active),0.785% (active),-42.1% (active),,-68.6% (active),-54.9% (active),-40.8% (active),-89.4% (active),11.6%,34.4%,57.2%
COc1nc2c(c(=O)n1C)CN(c1ccccc1)C(=O)C(C)N2 (stereo not given),93.6%,96%,93.4%,93.2%,91.9%,107%,106%,112%,105%,95.5%,,103%,99.9%,94.5%,95.4%,94.5%,105%,91%
CCOC(=O)N/N=C/c1ccc(OC)c(OC)c1,105%,102%,102%,112%,110%,114%,110%,128%,,105%,106%,106%,109%,98.7%,102%,114%,117%,116%
CC(=O)OC/C=C(/C)C[P+](c1ccccc1)(c1ccccc1)c1ccccc1,64.9%,0.0221% (active),35%,81.4%,85.8%,94.7%,83.5%,62.9%,87.9%,14.4%,,53.3%,53.6%,33.3%,26%,80.4%,33.3%,90.3%
COc1cccc(CNc2cccc3cn[nH]c23)c1O,103%,100%,96.5%,106%,80.7%,101%,88.8%,100%,,89.1%,104%,,99.1%,71.5%,102%,107%,99%,105%
CN(C)CCOc1ccccc1NC1=C(Cl)C(=O)C(Nc2ccccc2OCCN(C)C)=C(Cl)C1=O,19%,82.7%,26.6%,109%,-99% (active),119%,10.5%,-96% (active),98.4%,-37.6% (active),,86.4%,-50% (active),-53.9% (active),-75.3% (active),101%,93.6%,92.8%
CC[C@@H]1NC(=O)[C@H]([C@H](O)[C@H](C)C/C=C/c2ccc(CN3C(=O)CCCC3=O)cc2)N(C)C(=O)[C@H](C(C)C)N(C)C(=O)[C@H](CC(C)C)N(C)C(=O)[C@H](CC(C)C)N(C)C(=O)[C@@H](C)NC(=O)[C@H](C)NC(=O)[C@H](CC(C)C)N(C)C(=O)[C@H](C(C)C)NC(=O)[C@H](CC(C)C)N(C)C(=O)CN(C)C1=O,-2.59% (active),9.26% (active),68.4%,83.8%,53.9%,74.9%,58.2%,54.4%,73.9%,25.3%,8.44% (active),10.8%,56%,25.3%,16%,69.6%,45.9%,
O=C1CC(=O)N(C(=O)c2nn(-c3ccc(Cl)cc3)cc2O)N1,-31.9% (active),-8% (active),30.1%,65.2%,34.1%,40.7%,34.4%,-4.11% (active),121%,23.4%,,48.1%,59.9%,39.9%,22.1%,47.4%,46.5%,33.6%
O=C1/C(=C/c2ccc([N+](=O)[O-])s2)Oc2cc(Cl)ccc21,8.31% (active),-14.7% (active),-25.5% (active),53%,3.28% (active),88.8%,-60.9% (active),-76.8% (active),1.22% (active),11.2%,-55% (active),-25.7% (active),-40.9% (active),4.42% (active),-17.8% (active),2.91% (active),-28.4% (active),
COc1ccc(C(=O)c2cc3c(OC)c(OC)c(OC)cc3[nH]2)cc1,-47.8% (active),31.4%,62.8%,68.4%,62.7%,86.4%,35%,45.1%,51.8%,34.9%,,-0.263% (active),33.9%,20.4%,28.1%,51.3%,12.6%,18.6%
O=[N+]([O-])c1ccc(/C(=C/c2ccccc2)[n+]2ccccc2)cc1,102%,98.3%,97%,98%,100%,119%,109%,127%,,112%,109%,101%,103%,98.7%,107%,126%,125%,116%
Cc1cc(=O)n2nnc3cc(Cl)c(Cl)cc3n12,70.5%,97.4%,106%,107%,92.1%,85.2%,,77.8%,122%,76.3%,114%,103%,23.4%,96.3%,91.8%,108%,109%,101%
CCOC(=O)Cn1c(=O)c2sc3ncccc3c2n2nnc(-c3ccccc3)c12,93.5%,94.7%,102%,105%,101%,94%,,120%,112%,94.3%,98.2%,104%,119%,79.8%,91.5%,114%,114%,105%
C=CCNCCN1C(=O)c2ccc3c4c(ccc(c24)C1=O)C(=O)N(CCNCC=C)C3=O,-8.69% (active),13.5%,-24% (active),-52% (active),-97.5% (active),-38.6% (active),,-22.5% (active),1.35% (active),-51.5% (active),21.8%,-85.2% (active),-50.3% (active),-60.1% (active),-23% (active),-81.2% (active),-53.7% (active),-12.9% (active)
COc1ccc(C2CC(c3cccs3)=NN2c2ccc(S(N)(=O)=O)cc2)cc1 (stereo not given),83%,61.2%,84.4%,95.4%,107%,88.5%,,92.5%,97.4%,85.1%,99.7%,82%,100%,75%,70.7%,92.5%,91.5%,77.4%
CC(C1=C(CN(C(=O)Cc2cn(-c3ccccc3)nc2-c2ccc(Cl)cc2)C(C)C)Cc2ccccc21)c1ccccn1 (stereo not given),37.4%,36.5%,81.7%,85%,54.8%,65.4%,,62.4%,80.7%,40.6%,88%,70.1%,75.8%,41.2%,31.9%,68%,54.8%,61.1%
O=C1CC(SC(=S)C2CCCC2=O)C(=O)N1 (stereo not given),89.9%,100%,96.3%,109%,106%,105%,,109%,104%,93.9%,100%,114%,110%,90.8%,99.2%,108%,103%,104%
